Screens as filed in PubChem BioAssay.
An excerpt weighted towards active compounds, which were near 1.4% of everything screened.
BJeLR lethal – MLPCN primary cell-based screen for lethality selective to Ras in HRASV12 cells | BJeLR (HRASV12) viability, CellTiter-Glo ATP luminescence, 48 h | inhibition, % (no concentration beside the values) | hit rate 0.17% among 300,000; in the data active = inhibition above about 50%
PrPC TRFRET – inhibitors of human cell surface prion protein PrPC, primary screen, cell-based, TR-FRET; TR-FRET read-out; Major prion protein (Homo sapiens), P04156; hit rate 0.43% among 370,000; inhibition, % at 13.8 µM; in the data active = inhibition above about 24%
VHR inh abs – VHR1 phosphatase inhibitors, primary screen, biochemical, absorbance, uHTS; recombinant VHR phosphatase, pNPP absorbance; inhibition, % at 13.3 µM; hit rate 0.52% among 290,000; Dual specificity protein phosphatase 3 (Homo sapiens), P51452; in the data active = inhibition above about 50%
ugtP null kill – growth inhibition of ugtP-null S. aureus, primary screen, RN4220 ugtP deletion, OD600; 16 h; growth inhibition, % (concentration not given with the values); hit rate 0.54% among 330,000; in the data active = growth inhibition above about 68%
RN4220 kill – growth inhibition of S. aureus RN4220, primary screen, OD600; inhibition, % (test concentration not listed); hit rate 0.33% among 330,000; 16 h; in the data active = inhibition above about 85%
3CLpro inhibitor – SARS-CoV 3CLpro protease inhibitors, primary screen, biochemical, quenched FRET; Replicase polyprotein 1ab (Severe acute respiratory syndrome coronavirus), P0C6X7; recombinant SARS-CoV 3CLpro, quenched FRET peptide cleavage; inhibition, % at 6 µM; hit rate 0.14% among 290,000; AID 1706, 2009; in the data active = inhibition above about 12%
PrPC confirm – confirmation of inhibitors of cell surface human prion protein, confirmation, cell-based, TR-FRET. shares compounds with PrPC TRFRET. cell surface PrPC level. inhibition, % at 13.8 µM. hit rate 65% among 1,500; in the data active = inhibition above about 25%
LD9 cytotox – cytotoxicity in LD9 cells, cytotoxicity control for cell surface PrPc inhibitor project, cell-based, luminescence, high throughput; luminescence viability; AID 743201, 2013; hit rate 29% among 1,500; inhibition, % at 13.8 µM; shares compounds with PrPC TRFRET; in the data active = inhibition above about 9.5%
Of the large screens only hits and unclear results are named; the others gave an inactive call (follow-up assays come after a bar, where shown).

CCCCC(=O)NC(c1ccccc1OC)c1ccc2cccnc2c1O (centres undefined)	PrPC TRFRET 40 | PrPC confirm 31 | LD9 cytotox 27
CCCCC(=O)NC(c1ccc(Cl)cc1)c1ccc2cccnc2c1O (centres undefined)	PrPC TRFRET 29 (no result: VHR inh abs, ugtP null kill, RN4220 kill) | PrPC confirm inactive | LD9 cytotox 11
Cc1c(C)c2c(c(C)c1O)CC[C@@](C)(CCCC(C)CCCC(C)CCCC(C)C)O2 (some centres undefined)	none (no result: BJeLR lethal, PrPC TRFRET, VHR inh abs, 3CLpro inhibitor)
O=C(Cc1ccccc1)N1CCN(CC=Cc2ccccc2)CC1	none (no result: BJeLR lethal, PrPC TRFRET, VHR inh abs, 3CLpro inhibitor)
O=C(Nc1nc2c(F)cccc2s1)c1ccc([N+](=O)[O-])o1	none
COc1ccc(C(=O)NCc2cc(C(C)C)no2)cc1OC1CCN(C(C)C)CC1	none
CCOC(=O)C(CC)Sc1nnc2c3cc(C)ccc3n(C)c2n1 (centres undefined)	PrPC TRFRET 30 | PrPC confirm 35 | LD9 cytotox inactive
O=C(NCCc1ccccc1)C1CC=CC2CCN(C3CCCCC3)C(=O)C21 (centres undefined)	none (no result: BJeLR lethal, PrPC TRFRET, VHR inh abs, 3CLpro inhibitor)
C#CCOCCOCCOCCNc1nc(N2CCN(C(=O)CCCCCCCCCCNC(=O)C(CO)n3cc(CCCSC)nn3)CC2)nc(N2CCN(C(=O)CCCCCCCCCCNC(=O)C(CO)n3cc(CCCSC)nn3)CC2)n1 (centres undefined)	none (no result: BJeLR lethal, PrPC TRFRET, VHR inh abs, 3CLpro inhibitor)
Cc1cc(C)c2nc(SCC(=O)NC(=O)c3cccn3C)cc(C)c2c1	none
CCCc1nc(SCC(=O)Nc2cc(C)on2)c2ccccc2n1	PrPC TRFRET 123 | PrPC confirm 120 | LD9 cytotox inactive
Cc1ccc(-c2c(CC(=O)O)c(C)nc3sc4c(c23)CCCC4)cc1	PrPC TRFRET 36 (no result: VHR inh abs) | PrPC confirm 44 | LD9 cytotox inactive
COC(=O)CSc1nc(-c2ccccc2)nc2ccccc12	PrPC TRFRET 106 | PrPC confirm 113 | LD9 cytotox inactive
COc1ccc(CC(O)=C(C#N)c2nc3ccccc3s2)cc1	none (no result: BJeLR lethal, PrPC TRFRET, VHR inh abs, 3CLpro inhibitor)
CCC(=O)OCC(=O)[C@@]1(OC(=O)CC)C(C)CC2C3CCC4=CC(=O)C=C[C@]4(C)[C@@]3(Cl)C(O)C[C@@]21C (some centres undefined)	none (no result: BJeLR lethal, PrPC TRFRET, VHR inh abs, 3CLpro inhibitor)
CCC(=O)N1CCN(c2ccc(-n3c(=O)ccc4cnc5ccc(-c6cnc7ccccc7c6)cc5c43)cc2C(F)(F)F)CC1	PrPC TRFRET 37 (no result: BJeLR lethal, VHR inh abs, ugtP null kill, RN4220 kill, 3CLpro inhibitor) | PrPC confirm 39 | LD9 cytotox 33
CN1CC2C3C(=O)N(C)C(=O)C3[C@](Cc3ccccc3)(C1=O)N2C(=O)c1ccc(F)cc1 (some centres undefined)	none (no result: BJeLR lethal, PrPC TRFRET, VHR inh abs, 3CLpro inhibitor)
Cc1cc(NC(=O)CSc2nc(-c3cccs3)nc3ccccc23)no1	PrPC TRFRET 44 (no result: BJeLR lethal, VHR inh abs, 3CLpro inhibitor) | PrPC confirm 102 | LD9 cytotox inactive
O=C(NN=Cc1ccoc1)c1ccccc1Br	none (no result: BJeLR lethal, PrPC TRFRET, VHR inh abs, 3CLpro inhibitor)
CC(=O)N1c2ccc(S(=O)(=O)N3CCCC(C(=O)NCc4ccccc4Cl)C3)cc2CC1C (centres undefined)	none
CCSc1nnc2ccc(-c3ccc(C)cc3)nn12	PrPC TRFRET 42 | PrPC confirm inactive | LD9 cytotox inactive
COc1ccc(Nc2nnc(-c3ccc(O)cc3)c3ccccc23)cc1C(N)=O	PrPC TRFRET 94 | PrPC confirm 99 | LD9 cytotox inactive
CCCCC(=O)NC(c1ccc(N(C)C)cc1)c1ccc2cccnc2c1O (centres undefined)	BJeLR lethal 57, PrPC TRFRET 27 (no result: ugtP null kill, RN4220 kill) | PrPC confirm 25 | LD9 cytotox 16
CCCCCCCCN1C(=O)[C@@H](CC(=O)N2CCCC2)C[C@@]2(C(=O)OC)C1=C[C@H](C(C)C)O[C@@H]2C1CC1	PrPC TRFRET 30 (no result: BJeLR lethal, VHR inh abs, ugtP null kill, RN4220 kill, 3CLpro inhibitor) | PrPC confirm 36 | LD9 cytotox inactive
CCOC(=O)C1C2COc3ccc(Cl)cc3C2N2C(=O)CN(Cc3ccc(Cl)cc3)C(=O)[C@@]12C (some centres undefined)	none (no result: BJeLR lethal, PrPC TRFRET, VHR inh abs, 3CLpro inhibitor)
CCC1=NN2C(=N)C(=Cc3cccn3-c3ccc(Cl)cc3)C(=O)N=C2S1	none (no result: BJeLR lethal, PrPC TRFRET, VHR inh abs, 3CLpro inhibitor)
C#CCOCCOCCOCCNc1nc(N2CCN(C(=O)C(CC(N)=O)n3cc(C(N)CC(N)=O)nn3)CC2)nc(N2CCN(C(=O)C(CCCN=C(N)N)n3cc(C(N)C(C)CC)nn3)CC2)n1 (centres undefined)	none (no result: BJeLR lethal, PrPC TRFRET, VHR inh abs, 3CLpro inhibitor)
O=C(Nc1nnc(-c2ccco2)o1)c1ccc(Cl)cc1	none
Cc1cc(NC(=O)CSc2nc(CCC3CCCC3)nc3ccccc23)no1	PrPC TRFRET 43 | PrPC confirm 56 | LD9 cytotox inactive
CC(=O)c1ccc(-n2c(C)ccc2-c2ccccc2)cc1	none
Brc1ccc2nc(-c3ccc(CN4CCC5(CC4)CNc4ccccc45)cc3)c(-c3ccccc3)nc2c1	PrPC TRFRET 26 (no result: BJeLR lethal, VHR inh abs, ugtP null kill, RN4220 kill, 3CLpro inhibitor) | PrPC confirm 53 | LD9 cytotox inactive
CC1CC(C)C(=O)C(C(CC2CC(=O)NC(=O)C2)OC(=O)CC(=O)c2ccccc2)C1 (centres undefined)	PrPC TRFRET 85 (no result: BJeLR lethal, VHR inh abs, 3CLpro inhibitor) | PrPC confirm 95 | LD9 cytotox 31
Cc1ncc(CO)c(C=NNC(=O)c2cc3c(s2)CCCC3)c1O	none (no result: BJeLR lethal, PrPC TRFRET, VHR inh abs, 3CLpro inhibitor)
O=C(NC(Nc1nc2ccc([N+](=O)[O-])cc2s1)(C(F)(F)F)C(F)(F)F)c1cccnc1	PrPC TRFRET 42 | PrPC confirm 52 | LD9 cytotox 59
COC(=O)N1CCc2c(sc(NC(=O)C3=COCCO3)c2C#N)C1	none (no result: VHR inh abs, 3CLpro inhibitor)
COC(=O)c1cccc(C23CC4(C2)C(CN(Cc2ccc(C(F)(F)F)cc2)C4c2ccccc2)C3c2ccccc2)c1 (centres undefined)	none (no result: BJeLR lethal, PrPC TRFRET, VHR inh abs, 3CLpro inhibitor)
Cc1cc(C)c(S(=O)(=O)NCc2cccnc2)c(C)c1	PrPC TRFRET 46 | PrPC confirm 35 | LD9 cytotox inactive
O=C1[C@H]2[C@@H](c3ccccc3)N[C@]3(CCCN(Cc4ccc(Cl)cc4)C3=O)[C@H]2C(=O)N1Cc1ccccc1	PrPC TRFRET 27 (no result: BJeLR lethal, VHR inh abs, ugtP null kill, RN4220 kill, 3CLpro inhibitor) | PrPC confirm inactive | LD9 cytotox inactive
CCc1ccccc1NC(=O)C1CCCN(S(=O)(=O)c2ccc3c(c2)CC(C)N3C(C)=O)C1 (centres undefined)	PrPC TRFRET 31 | PrPC confirm inactive | LD9 cytotox inactive
O=C(/C=C/c1cccs1)Nc1cccc(NC(=O)/C=C/c2cccs2)n1	none
CC(C)(C)c1ccc(-n2nc(C(N)=O)c(O)cc2=O)cc1	none
COC(=O)[C@@]1(Cc2ccc(F)cc2)C2c3cc(C(=O)N(C)C)n(Cc4ccc(OC)c(OC)c4)c3CC2CN1C(=O)c1ccccc1 (some centres undefined)	none (no result: BJeLR lethal, PrPC TRFRET, VHR inh abs, 3CLpro inhibitor)
O=C(Nc1nc(-c2ccccc2)cs1)c1ccccc1NS(=O)(=O)c1ccc(F)cc1	PrPC TRFRET 35, ugtP null kill 95, RN4220 kill 93 | PrPC confirm 30 | LD9 cytotox 32
